Assay outcomes as filed in PubChem BioAssay.
Tb PFK inh: inhibitors of T. brucei phosphofructokinase; O15648; T. brucei PFK, ADP-Glo luminescence; Potency, µM (doses to about 57.5 µM), hits mostly inhibitors; 330,000 tested, 0.17% active; AID 485367; further: nearly all actives have a fitted effect of over 60% in size
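Compounds were pin-transferred as a titration series up to 57 uM into substrate buffer (0.5 mM F6P, 0.1 mM ATP, pH 8.0), then 1.25 nM PFK was added and reactions ran 45 min before ADP-Glo detection.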
BRCA1 expr act: activators of BRCA1 expression; MCF7-BRCA1-FFLuc reporter, luminescence, 48 h; response scale: scaled: vehicle 0%, 10 µM genistein 100%; Potency, µM (titrated, usually from 46.1 µM), hits mostly activators; 380,000 tested, 1.1% active; further: nearly all actives have a fitted effect of over 80% in size
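Activators of BRCA1 expression were detected as increased firefly luciferase luminescence in engineered MCF7 cells after 48 h compound incubation. Signals were scaled to genistein 10 microM as full activation.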
PLK1 PBD block: PLK1 (human) polo-box domain binding inhibition; P53350; Plk1 PBD binding of FITC phosphopeptide, fluorescence polarization; Potency, µM, most hits filed as inhibitors; 360,000 tested, 2.8% active; further: series mostly up to about 57 µM; nearly all actives have a fitted effect of over 65% in size
Target sequence (P53350 whole entry, looked up, the tested form may be a part): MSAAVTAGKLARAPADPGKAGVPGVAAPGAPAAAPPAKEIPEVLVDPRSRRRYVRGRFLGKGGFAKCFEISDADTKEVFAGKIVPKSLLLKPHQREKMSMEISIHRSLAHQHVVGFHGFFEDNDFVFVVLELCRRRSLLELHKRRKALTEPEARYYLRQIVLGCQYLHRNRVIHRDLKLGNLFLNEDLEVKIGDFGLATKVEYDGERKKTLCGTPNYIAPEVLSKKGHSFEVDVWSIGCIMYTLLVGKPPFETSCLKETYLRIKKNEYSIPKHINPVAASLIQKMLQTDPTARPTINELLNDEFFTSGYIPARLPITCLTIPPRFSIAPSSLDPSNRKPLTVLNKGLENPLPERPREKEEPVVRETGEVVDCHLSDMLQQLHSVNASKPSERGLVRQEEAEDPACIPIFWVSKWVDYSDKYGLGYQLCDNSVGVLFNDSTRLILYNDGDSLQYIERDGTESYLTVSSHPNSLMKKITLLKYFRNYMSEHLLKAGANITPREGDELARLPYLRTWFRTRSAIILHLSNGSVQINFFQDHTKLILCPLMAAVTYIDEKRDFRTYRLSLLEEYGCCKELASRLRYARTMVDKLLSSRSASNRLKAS
VDR inhibitor: inhibitors of human vitamin D receptor. P11473. VDR-SRC2-3 peptide fluorescence polarization, 2 h. Potency, µM, usual class: inhibitors. 400,000 tested, 0.93% active. AID 504847
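Signal is fluorescence polarization, reporting how far test compounds block the interaction of VDR with the SRC2-3 coregulator peptide after a 2 h room-temperature incubation.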
TbPYK confirm: confirmation of Trypanosoma brucei pyruvate kinase inhibitors | Potency, µM (doses to about 76.9 µM), actives largely listed as inhibitors | 890 tested, 67% active | AID 720569 | recombinant TbPYK, Kinase-Glo ATP luminescence | shares compounds with PLK1 PBD block; further: nearly all actives have a fitted effect of over 70% in size
TbPYK orthogonal: orthogonal confirmation of Trypanosoma brucei pyruvate kinase inhibitors. shares compounds with PLK1 PBD block. recombinant TbPYK, ADP-Glo luminescence, 60 min. Potency, µM (titrated, usually from 76.9 µM), actives largely listed as inhibitors. 890 tested, 62% active; further: nearly all actives have a fitted effect of over 75% in size
Each line names hits and unclear results; the compound was inactive in the other large screens (follow-up assays come after a bar, where shown). Shown are actives, neighbours in structure and some others; about 3.9% of the full set was active somewhere. The call rests on the fitted dose curve; in most records, active means well fitted curve in the direction sought with a large enough effect; inconclusive means small, poorly fitted or top-dose-only effect, or another doubt; inactive means no such curve, though single readings can be large; an effect the other way counts as inactive or inconclusive.

Cc1cc(C)cc(N2C(=O)/C(=C\c3ccc(N4CCN(C)CC4)o3)C(=O)NC2=S)c1	none
Cc1ccc(S(=O)(=O)Nc2cc(C(=O)N3CCC4(CC3)OCCO4)ccc2N2CCCCC2)cc1	VDR inhibitor inconclusive
Nc1ncnc2c1nc(Sc1ccc(Cl)cc1)n2[C@@H]1O[C@@H]2COP(O)(=S)O[C@H]2[C@H]1O (some centres undefined)	none (no result: Tb PFK inh, BRCA1 expr act, PLK1 PBD block)
COc1cccc(N2C(=O)NC(=O)/C(=C/c3ccc([N+](=O)[O-])s3)C2=O)c1	PLK1 PBD block 3µM, VDR inhibitor inconclusive | TbPYK confirm 13µM | TbPYK orthogonal 18µM
c1ccc(NC2=Nc3ccccc3CC2)cc1	BRCA1 expr act inconclusive
CCC1OC2(C)C(O)C(/C=C/C=C/C=C/c3oc(=O)cc(OC)c3C)OC1(C)C2OC(C)=O (centres undefined)	none (no result: Tb PFK inh, BRCA1 expr act, PLK1 PBD block)
O=C(Nc1ccc(F)c(Cl)c1)N(Cc1ccc2c(c1)OCO2)C1CCN(Cc2ccccc2)CC1	none (no result: Tb PFK inh, BRCA1 expr act, PLK1 PBD block)
C=CCN1C(=O)/C(=C/c2cccs2)C(=O)NC1=S	PLK1 PBD block 5.3µM, VDR inhibitor inconclusive | TbPYK confirm 22µM | TbPYK orthogonal 35µM
COc1ccc(N2C(=O)NC(=O)/C(=C\c3ccc([N+](=O)[O-])s3)C2=O)cc1	PLK1 PBD block 2.7µM, VDR inhibitor 71µM | TbPYK confirm 7.9µM | TbPYK orthogonal 16µM
Cc1c(C(=O)N2CCC3(CC2)OCCO3)oc2ccc(S(=O)(=O)N3CCOCC3)cc12	none
CC(=O)OC[C@]12C[C@H](OC(=O)CC(C)C)C(C)=C[C@H]1O[C@H]1[C@H](O)[C@@H](OC(C)=O)[C@@]2(C)[C@]12CO2	none (no result: Tb PFK inh, BRCA1 expr act, PLK1 PBD block)
CCOC(=O)Nc1ccc(NCc2ccc(F)cc2)nc1N	PLK1 PBD block 7.5µM, VDR inhibitor 6.3µM | TbPYK confirm 4.5µM | TbPYK orthogonal 11µM
ClCCN(CCCl)c1ccc(/C=C/c2ccnc3ccccc23)cc1	none (no result: Tb PFK inh, PLK1 PBD block, VDR inhibitor)
Cn1c(O)c(/C=C2\C=c3ccccc3=NC2=O)c(=O)n(C)c1=O	PLK1 PBD block inconclusive, VDR inhibitor 79µM | TbPYK confirm inconclusive | TbPYK orthogonal inactive
Cc1ccc(/C=C2\C(=O)NC(=S)N(c3ccc(F)cc3)C2=O)o1	PLK1 PBD block 3.8µM | TbPYK confirm 16µM | TbPYK orthogonal 20µM
COc1ccc(CN2C(=O)CC(=O)NC2=S)cc1	none
Cc1ccc(/C=C2\C(=O)NC(=S)N(c3ccccc3F)C2=O)s1	PLK1 PBD block 1.2µM, VDR inhibitor inconclusive | TbPYK confirm 7.9µM | TbPYK orthogonal 11µM
C[C@]12CCC3C(CC[C@H]4C[C@@H](O)CC[C@]34C)[C@@H]1CCC2=O (some centres undefined)	none (no result: Tb PFK inh, BRCA1 expr act, PLK1 PBD block)
COc1cccc(C(=O)C2CCCN(Cc3ccc(F)cc3)C2)c1 (centres undefined)	none
O=C1NC(=S)N(c2ccccc2)C(=O)/C1=C/c1ccco1	Tb PFK inh inconclusive, PLK1 PBD block 3µM, VDR inhibitor inconclusive | TbPYK confirm 11µM | TbPYK orthogonal 16µM
COc1ccc(N2C(=O)NC(=O)/C(=C/c3ccc([N+](=O)[O-])s3)C2=O)cc1	PLK1 PBD block 3µM, VDR inhibitor 40µM | TbPYK confirm 6.3µM | TbPYK orthogonal 13µM
COc1ccccc1N1C(=O)NC(=O)/C(=C/c2ccc([N+](=O)[O-])s2)C1=O	Tb PFK inh inconclusive, PLK1 PBD block 3.4µM, VDR inhibitor 45µM | TbPYK confirm inconclusive | TbPYK orthogonal inconclusive
COc1ccc(N2C(=O)/C(=C/c3ccc(N(C)C)o3)C(=O)NC2=S)cc1	none | TbPYK confirm inconclusive | TbPYK orthogonal inconclusive
O=C1NC(=S)NC(=O)C1C/C=C/c1ccccc1	PLK1 PBD block 11µM, VDR inhibitor 79µM | TbPYK confirm 8.9µM | TbPYK orthogonal 11µM
Cc1ccc(/C=C2\C(=O)NC(=S)N(c3ccc(F)cc3)C2=O)s1	PLK1 PBD block 1.3µM, VDR inhibitor 35µM | TbPYK confirm 13µM | TbPYK orthogonal inconclusive
COc1cccc(N2C(=O)/C(=C/c3ccc(C)o3)C(=O)NC2=S)c1	PLK1 PBD block 2.7µM, VDR inhibitor inconclusive | TbPYK confirm 16µM | TbPYK orthogonal 28µM
COc1nc(NC2CCCCC2)nc(NC(C)(C)C)n1	BRCA1 expr act inconclusive (no result: Tb PFK inh)
COc1ccc(N2C(=O)/C(=C/c3cccs3)C(=O)NC2=S)cc1	PLK1 PBD block 2.1µM | TbPYK confirm 16µM | TbPYK orthogonal 25µM
CCC(=O)N1CC(=O)Nc2ccc(C)cc2C1c1ccc(F)cc1 (centres undefined)	none (no result: Tb PFK inh, BRCA1 expr act, PLK1 PBD block)
O=C1NC(=O)C(=Cc2ccc(N3CCOCC3)o2)C(=O)N1	none
CC[C@@]1(O)C(=O)OCc2c1cc1n(c2=O)Cc2cc3c(O)cccc3nc2-1	none (no result: Tb PFK inh, BRCA1 expr act, PLK1 PBD block)
CC1(C)C(C(Cl)Cl)C2(Cl)C(Cl)C(Cl)C1(Cl)C2(Cl)Cl (centres undefined)	none (no result: Tb PFK inh, BRCA1 expr act, PLK1 PBD block)
